Screening data from PubChem BioAssay.
TbREL1 inh – TbREL1 inhibition, primary screen. AID 1117264. inhibition, % at 9.66 µM. actives 0.49% (n = 89,000). TbREL1 RNA ligation, FRET fluorescence;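 active = inhibition above the mean inhibition across all screened compounds plus 3 SD, cut at about 11% in these data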;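 also: 0% = plate median of test wells and 100% = NSC42067 control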
Target sequence (P86926 whole entry, looked up): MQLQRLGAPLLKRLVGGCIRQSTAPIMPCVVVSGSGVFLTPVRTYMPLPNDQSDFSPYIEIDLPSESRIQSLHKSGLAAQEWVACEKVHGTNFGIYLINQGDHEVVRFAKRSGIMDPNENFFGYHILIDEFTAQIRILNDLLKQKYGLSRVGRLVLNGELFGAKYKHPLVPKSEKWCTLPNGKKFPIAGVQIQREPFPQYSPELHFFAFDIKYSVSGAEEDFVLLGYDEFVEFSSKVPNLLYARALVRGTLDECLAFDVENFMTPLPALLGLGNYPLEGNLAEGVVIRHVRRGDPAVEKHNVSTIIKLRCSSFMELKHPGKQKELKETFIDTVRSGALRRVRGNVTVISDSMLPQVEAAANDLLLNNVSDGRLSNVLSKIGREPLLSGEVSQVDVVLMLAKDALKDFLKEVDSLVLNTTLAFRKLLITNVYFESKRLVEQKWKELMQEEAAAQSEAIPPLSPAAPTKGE
TbREL1 conf – TbREL1 inhibition, confirmation | actives 37% (n = 390) | AID 1117282 | inhibition, % at 9.66 µM | TbREL1 RNA ligation, FRET fluorescence | shares compounds with TbREL1 inh;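 active = mean inhibition across replicates above a set limit taken from the earlier primary screen, cut at about 11% in these data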;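 also: 0% = REL1 with substrate and DMSO and 100% = REL1 plus control inhibitor NSC42067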
An asterisk follows results filed as active. The full list was thinned out, with hits kept by preference.

SMILES | TbREL1 inh | others
CC(C)Cc1ccc(C(C)C(N)=NCCc2ccccc2)cc1 (centres undefined) | 12* | TbREL1 conf=12*
COC(=O)c1ccc(Cn2cc([N+](=O)[O-])cn2)cc1 | 3
Cc1cccc(NC(=O)[C@H]2CC(=O)O[C@@H]2c2ccccc2)c1C | 2
Clc1nssc1=Nc1ccc(Br)cc1 | -1
COC(=O)C1=C(C)N(Cc2ccccc2)C(=NCc2cccc(C(F)(F)F)c2)N[C@H]1c1cccc(F)c1 | 9
COc1cccc(N2CCN(CC(=O)NCc3ccc(Cl)cc3)CC2)c1 | -5
O=C(CSc1nnc(-c2cccnc2)n1-c1ccc(Cl)cc1)c1ccc(F)cc1 | -4
N#CCSc1nccc(/C=C/c2ccccc2)n1 | 12* | TbREL1 conf=2
O=C(O)c1ccccc1-c1ccc(C=c2sc3nc4cc(Br)cnc4n3c2=O)o1 | 45* | TbREL1 conf=48*
COc1ccc(-c2nc(CN3CCN(c4cc(C)nc(C)c4)CC3)c(C)o2)c2ccccc12 | 15* | TbREL1 conf=10
O=C(c1cccnc1)N1CCN(Cc2cccc(Br)c2)CC1 | 11* | TbREL1 conf=6
O=C(Nc1ccncc1)C1CCCN(S(=O)(=O)c2cccc3cccnc23)C1 (centres undefined) | -4
Cc1ccc(Cn2cc(/C=C/C(=O)O)c(-c3ccccc3)n2)cc1 | 0
N#C/C(=C/c1ccccc1)C(=O)NCc1ccccc1 | 2
N#Cc1ccccc1N1CCN(S(=O)(=O)c2ccc3c(c2)CCC(=O)N3)CC1 | -2
COc1cc(-n2c(C)nc3cc(C(=O)N4CCN(C(C)=O)CC4)ccc32)cc(OC)c1OC | 1
O=C(/C=C/c1cn(-c2ccccc2)nc1-c1cccnc1)NCCN1CCOCC1 | 2
CN1CCCN(C(=O)C2CCCN(C(=O)c3ccc4c(c3)NC(=O)CS4)C2)CC1 (centres undefined) | 1
COC(=O)c1ccc(S(=O)(=O)N2CCC(NC(=O)Cc3ccccc3)CC2)cc1 | 3
Cc1cc(=O)[nH]c(SCC(=O)c2ccc(C)c(C)c2)n1 | -2
CCCCCCC/C=C(\C)[C@@H](O)[C@@H](C)C(=O)N1CCC[C@@H]1C(=O)O | -5
CC(=O)Nc1ccc(S(=O)(=O)N2CCN(c3ccc(C(C)=O)cc3)CC2)cc1 | 5
C[C@H]1C2CC(OC(=O)Nc3ccc4c(c3)OCO4)C(C2)[C@H]2CCCCN21 (some centres undefined) | -2
COCCNCCOCCOc1ccc(Cl)c(C)c1 | 6
C=CCN(C)C(C#Cc1ccccc1)Cc1ccccc1 (centres undefined) | 1
SMILES | TbREL1 inh | others
O=C1CCC[C@H]2C[C@H](NCc3cccc(F)c3)CC[C@]23CCCN13 | 5
COc1cc(O)c(C(CC(=O)N2CC(C)OC(C)C2)c2ccc3c(c2)OCO3)c(OC)c1 (centres undefined) | 0
O=C(CCc1nc(-c2ccccc2F)no1)NCCc1ccc(F)cc1 | -4
COc1ccccc1-c1c(C)nn2c(N3CCC(C(N)=O)CC3)cc(C)nc12 | 4
CN(C)CCCN(C(=O)c1ccc(C(=O)c2ccccc2)cc1)c1nc2cc3c(cc2s1)OCCO3 | 12* | TbREL1 conf=8
CC(C)(C)c1ccc(C(=O)Nc2cc(Cl)c(F)cc2C(=O)O)cc1 | 13* | TbREL1 conf=2
O=C(OCC#CCSc1nnc(-c2cccs2)o1)c1ccc(F)cc1 | 8
O=C(NC1CCCCC1)c1ccc([N+](=O)[O-])cc1 | 1
COC(=O)C(CC(=O)c1ccccc1)CC(=O)c1ccccc1 | 2
C/C(=N/NC(=O)c1cccnc1)c1cccc(O)c1 | -3
Cn1c(=O)c(=O)n(C)c2cc(S(=O)(=O)N3CCN(Cc4ccc5c(c4)OCO5)CC3)ccc21 | -3
CCN1C(=NCc2ccco2)N[C@@H](c2cccc(C(F)(F)F)c2)C(C(=O)OC)=C1C | 4
CCOC(=O)c1nn(-c2ccc(C)cc2)c(=O)c2c(N)scc12 | 1
O=C(CSc1nnc(-c2ccco2)c(-c2ccco2)n1)c1ccccc1 | 12* | TbREL1 conf=13*
CCCCn1cnc2c(=O)[nH]ccc21 | 2
COc1ccc(C(C(=O)N(C)C2CCCC2)N(Cc2ccc(F)cc2)C(=O)c2cc(C)on2)cc1OC (centres undefined) | -3
Nc1ccccc1SCc1cn2cccnc2n1 | 0
COC(=O)C1=C(C)N(Cc2cccc(C(F)(F)F)c2)C(=NCc2ccc3c(c2)OCO3)NC1c1ccccc1C(F)(F)F (centres undefined) | 13* | TbREL1 conf=20*
c1ccc2cc3[nH]c(CNc4nc(N5CCOCC5)nc5c4ncn5-c4ccsc4)nc3cc2c1 | 0
COc1ccccc1N1CCN(N=Cc2ccccc2Br)CC1 | -4
COCCCNCCCCOc1c(Cl)cc(C)cc1Br | 12* | TbREL1 conf=8
O=C(c1sccc1Cl)N1CCC(n2nnc3ncccc32)CC1 | -1
O=c1/c(=C/c2ccco2)sc2n1CN(c1ccccc1)CN=2 | 4
O=C(c1ccc(Cl)cc1)C1CCN(c2ncnc3sccc23)CC1 | 7
CN(C(=O)COC(=O)c1cc([N+](=O)[O-])ccc1N1CCOCC1)C1CCCCC1 | -2
SMILES | TbREL1 inh | others
COC(=O)C1=C(C)N(Cc2ccc(F)cc2)C(=S)NC1c1ccc(Cl)cc1 (centres undefined) | -1
CCN(C(=O)COC(=O)c1cc(OC)c(OC)cc1[N+](=O)[O-])C1CCS(=O)(=O)C1 (centres undefined) | 0
O=C(N/N=C/c1cccc(OC(=O)c2cccc(Br)c2)c1)c1cccnc1 | 1
COc1cc(Br)cc2cc(C(=O)N3CCN(c4ccccn4)CC3)c(=O)oc12 | 1
O=C(CSc1nc2ccccc2nc1N1CCCCC1)N1CCN(S(=O)(=O)c2cc(Cl)ccc2Cl)CC1 | -2
CC(O)c1nc2ccccc2n1C/C=C/c1ccccc1 (centres undefined) | 1
CCCOc1ccc(N)cc1N | 12* | TbREL1 conf=6
C#CCOCCOCCOCCNc1nc(N2CCN(C(=O)Cn3cc(CCCN=C(N)N)nn3)CC2)nc(N2CCN(C(=O)[C@H](Cc3ccc(O)cc3)n3cc(CCO)nn3)CC2)n1 | 0
O=C1C[C@H](c2ccc3ccccc3c2)N=C2N1/C(=C\c1ccccc1)[C@@H](c1ccccc1C(F)(F)F)N2Cc1ccc2c(c1)OCO2 | -2
COC(=O)C1=C(C)N(Cc2ccc(F)cc2)C(=S)NC1c1cccc(F)c1 (centres undefined) | -6
C[N+]1(C)[C@H]2CC[C@H]1CC(OC(=O)C(O)c1ccccc1)C2 (some centres undefined) | 7
O=Nc1c(O)n(Cc2ccccc2)c2ccccc12 | -1
COc1cccc(=O)c2c(C)n(-c3ccc(C(=O)O)cc3)c(C)c12 | 23* | TbREL1 conf=12*
